Measurements as given in PubChem BioAssay (NCATS).
Results filed as inconclusive are left out. Entries that show only a call come without a potency. The source made the active and inactive calls. The call rests on the fitted dose curve; in most records, active means well fitted curve in the direction sought with a large enough effect; inconclusive means small, poorly fitted or top-dose-only effect, or another doubt; inactive means no such curve, though single readings can be large; an effect the other way counts as inactive or inconclusive.

Tested on: Nanoluciferase (engineered Oplophorus gracilirostris luciferase)
Test: Primary Nanoluciferase (NLuc) qHTS assay for identification of artifact compounds. (AID 1845222);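 further: NLuc secreted into diluted conditioned medium of S16 cells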
Settings: NLuc-conditioned medium, Nano-Glo luminescence, 5 min; series mostly up to 54.1 µM
Outline: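 Concentration-response data were obtained by luminescence after 5 min with Nano-Glo substrate at 1:100. The enzyme was diluted S16 NLuc-expressing cell medium, preincubated with compound for 15 min at RT. Curves were fitted with a 4-parameter Hill model.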

Question: For `COc1ccc(Oc2c(Cl)cnn(-c3cc(C)cc(C)c3)c2=O)cc1`, which Potency is on record?
Answer: inactive

Question: For `O=C(c1ccc(OC(F)F)c(C#Cc2ccccn2)c1)N1Cc2cccnc2C1`, which Potency is on record?
Answer: inactive

Question: Which Potency does the source give for `COC(=O)C1=COC(O[C@@H]2O[C@H](CO[C@@H]3O[C@H](COC(=O)/C=C\c4ccc(O)cc4)[C@@H](O)[C@H](O)[C@H]3O)[C@@H](O)[C@H](O)[C@H]2O)C2C(CO)=CCC12` (some centres undefined) here?
Answer: inactive

Question: With `C[C@@H]1O[C@@H](O[C@H]2[C@H](OC(=O)[C@]34CCC(C)(C)C[C@H]3C3=CCC5[C@@]6(C)C[C@H](O)[C@H](O[C@@H]7O[C@H](C(=O)O)[C@@H](O)[C@H](O)[C@H]7O)[C@@](C)(CO)C6[C@H](O)C[C@@]5(C)[C@]3(C)C[C@H]4O)O[C@@H](CO)[C@@H]2O)[C@H](O)[C@H](O)[C@H]1O[C@@H]1OC[C@@H](O)[C@H](O[C@H]2OC[C@](O)(CO)[C@H]2O)[C@H]1O` (some centres undefined) as the compound, how does the activity, negative = inhibition read?
Answer: 1.66% [at 11.6 µM] (inactive)

Question: With `CCC[C@H](N[C@H]1CCc2cc(F)cc(F)c2C1)C(=O)Nc1cn(C(C)(C)CNCC(C)(C)C)cn1` as the compound, how does the Potency read?
Answer: inactive

Tested on: not listed separately
Test: Primary redox qHTS assay for identification of artifact compounds. (AID 1845223)
Settings: Amplex Red/HRP redox cycling with DTT, fluorescence; series mostly up to 53.8 µM
Outline: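 Redox-cycling detection via DTT (250 uM final) oxidation coupled to Amplex Red (25 uM)/HRP (250 mU/mL) in HBSS. 15 min preincubation plus 30 min after DTT, room temperature. Ex/Em 525/598 nm; 4-parameter Hill fit against DMSO and 10 uM DA3003.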

Question: Which Potency does the source give for `O=C(NCCN1CCOCC1)c1cc2c(Oc3ccc(NC(=O)C4(C(=O)Nc5ccc(F)cc5)CC4)cc3)ccnc2[nH]1` here?
Answer: inactive

Question: Which Potency does the source give for `O=C(N[C@H]1CCN(C(=O)c2cc(C(F)(F)F)cc(C(F)(F)F)c2)[C@H](Cc2ccc(Cl)cc2)C1)c1ccnc2ccccc12` here?
Answer: inactive

Question: Which Potency does the source give for `CC(C)Oc1ccc(-c2cnc3c(-c4ccnc5ccccc45)cnn3c2)cc1` here?
Answer: inactive

Question: For `O=C(NCC1(N2CCN(c3ccccc3)CC2)CCOCC1)c1cccnc1Sc1ccccc1`, which Potency is on record?
Answer: inactive

Question: For `CN(C)CCn1cc(-c2ccc(F)cc2)c(-n2cccc2)n1`, which Potency is on record?
Answer: inactive

Question: Which Potency does the source give for `CC1=CC2/C=C(\C)CCC(O)C/C=C/C(=O)OC23C(=O)NC(CC(C)C)C3C1C` (centres undefined) here?
Answer: inactive

Question: For `CCC(C)c1ccc(NC(=O)Cn2cnc3c2c(=O)n(C)c(=O)n3C)cc1` (centres undefined), which Potency is on record?
Answer: inactive

Question: With `COc1ccc(Oc2c(Cl)cnn(-c3cc(C)cc(C)c3)c2=O)cc1` as the compound, how does the Potency read?
Answer: inactive

Question: Which Potency does the source give for `CCC[C@H](N[C@H]1CCc2cc(F)cc(F)c2C1)C(=O)Nc1cn(C(C)(C)CNCC(C)(C)C)cn1` here?
Answer: inactive
